From PubChem BioAssay come the findings set out here.

A number with no mark means an inactive call. Calls of active or inactive are those of the source.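 How the source made its calls: active means growth inhibition above 50% at the single 2 µM test dose, taken to imply half-maximal potency below 2 µM; inactive means the rest.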

A short description of this assay: antimalarial activity against Dd2 strain (AID 2302).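 Further: 0% = DMSO untreated growth and 100% = chloroquine plus artemisinin killed control.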 The conditions noted are these: P. falciparum Dd2 in RBCs, LDH growth readout, 72 h; at 2 µM; hits give high values.
As for `O=C(Nc1cccc(OC2CCN(Cc3ccccc3)CC2)c1)Nc1cccc([N+](=O)[O-])c1`, the growth inhibition was 48%. Turning to `CCCNCc1ccc(-c2ccc(CN(Cc3cnc(C)cn3)C(=O)/C=C/c3ccccc3C)cc2)nc1`, the growth inhibition is 15%. For the molecule `COc1ccc(CN2CCCC(OC(c3ccc(F)cc3)c3ccc(F)cc3)C2)c(O)c1` (centres undefined), the growth inhibition was 99% (active). Turning to `Cc1cc(N[C@@H](Cc2ccccc2)C(=O)NC2CCCC2)nc(NCC2CCCCC2)n1`, the growth inhibition was 96% (active). Then `N=C(N)c1ccc(Oc2ccc(C(=N)N)cc2)cc1`, with 85% (active). Then `COc1cccc2c(NCc3ccccc3)nc(NCCCN3CCCCC3C)nc12` (centres undefined), with 2%; and `CCNc1cc(C(=O)N[C@@H](Cc2ccccc2)[C@H](O)CNCc2cc(OC)cc(OC)c2)cc(N2CCCC2=O)c1`, with 75% (active). Then `CS(=O)(=O)c1ccc(-c2nc(NCC3CCCCC3)cc(C(F)(F)F)n2)cc1`, with 76% (active); and `CC(=NN=C(N)N)C(=O)Nc1ccc(Cl)c(Cl)c1`, with 97% (active); and `Cc1[nH]c2ccc(O)cc2c1C1CCN(CCCCCNC(=O)/C=C/c2ccc(Cl)c(Cl)c2)CC1`, with 1%.

For `O=C(Nc1ccccc1Cl)N(Cc1cc(Cl)cc(Cl)c1)CC(O)COc1ccc(Cl)c(F)c1` (centres undefined), the growth inhibition was 17%. For the molecule `CO/C(=C\C=C\c1cc2cc(Cl)c(Cl)cc2[nH]1)C(=O)NCCCNC12CC3CC(CC(C3)C1)C2`, the growth inhibition is 76% (active). Then `COc1ccc2[nH]c(C(=O)Nc3cccc(-c4ccc(CN(C)C)cc4)c3)cc2c1`, with 34%; and `Brc1cc(Br)c2c(c1)C(NCCCNC1CCNc3c(Br)cc(Br)cc31)CCN2` (centres undefined), with 25%.
